RGS7-Gao: regulators of human RGS7-Galphao interaction. P09471. hit rate 0.35% among 220,000. binding response (% of control), % at 10 µM. Multiplexed bead flow cytometry, RGS7-Galphao binding; actives lie on both sides; in the data active = binding response below about 49% or above about 150%; inconclusive = no clear call, values can overlap the other calls; inactive = in between;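 also: fluorescent Galphao held in activated GDP-AlF4 state binding bead-coupled RGS7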
Target sequence (P09471 whole entry, looked up): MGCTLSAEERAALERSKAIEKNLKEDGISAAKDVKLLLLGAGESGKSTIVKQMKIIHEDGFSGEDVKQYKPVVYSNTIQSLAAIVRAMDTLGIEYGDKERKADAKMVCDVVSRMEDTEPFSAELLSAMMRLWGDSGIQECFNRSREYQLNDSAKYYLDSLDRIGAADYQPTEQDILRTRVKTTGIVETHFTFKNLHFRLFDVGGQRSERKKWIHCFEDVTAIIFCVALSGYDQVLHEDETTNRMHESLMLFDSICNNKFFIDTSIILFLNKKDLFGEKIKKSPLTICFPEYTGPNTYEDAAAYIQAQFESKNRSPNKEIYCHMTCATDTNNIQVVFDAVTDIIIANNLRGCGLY
RGS16-Gao HTS: regulators of human RGS16-Galphao interaction | bead-based flow cytometry RGS16-Galphao binding, fluorescence; actives lie on both sides | O15492+P09471 | hit rate 0.38% among 220,000 | binding response (% of control), % at 10 µM;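 also: Galphao activated by GDP with aluminum fluoride before binding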
GSH fluor: GSH bead compound fluorescence profile | GSH beads flow cytometry, compound fluorescence 488/530 nm; stronger effect = higher value | fluorescence (KMESF) at 10 µM | hit rate 0.25% among 190,000 | AID 1776; in the data active = fluorescence above about 89;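 also: glutathione beads carrying GST-tagged Bcl family fusion proteins plus one bare bead set; values are compound well signal with DMSO vehicle wells as background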
RGS8-Gao reg: human RGS8-Galphao interaction regulation. P09471. multiplexed bead flow cytometry, RGS8-Galphao binding; actives lie on both sides. response (percent of control binding), % at 10 µM. hit rate 0.34% among 220,000. AID 1423; in the data active = response below about 60% or above about 140%; inactive = in between;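 also: Galphao activated as the GDP aluminium fluoride complex binding bead-coupled RGS8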
RGS4-Gao reg: modulates binding of RGS4 to human Galphao. Multiplexed bead flow cytometry; actives lie on both sides. binding response (% of control), % at 10 µM. hit rate 0.33% among 220,000; in the data active = binding response below about 49% or above about 150%; inactive = in between;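 also: fluorescent Galphao activated with aluminum fluoride binding bead-coupled RGS4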
Avidin fluor: compound fluoresces at 488/530 nm on avidin beads; fluorescence (KMESF) at 10 µM; hit rate 0.38% among 220,000; compound fluorescence 488/530 nm, flow cytometry; stronger effect = higher value; in the data active = fluorescence above about 47
RGS4-Gao HTS: modulates binding between human RGS4 and Galphao. shares compounds with RGS16-Gao HTS. multiplexed bead flow cytometry, RGS–Galpha-o binding. RGS4–Galpha-o binding response, % at 10 µM. hit rate 99% among 1,600. AID 1504;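 also: fluorescently labeled Galpha-o bound to GDP with aluminium fluoride binding biotinylated RGS beads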
Biotin-avidin: biotin-avidin bead binding disruption counter-screen. shares compounds with RGS16-Gao HTS. streptavidin beads, fluorescein-biotin binding, flow cytometry. inhibition, % at 10 µM. 1,700 tested, under 10 active;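 active = inhibition above 50%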;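 also: median green fluorescence of gated singlet beads compared with DMSO control wells; 0% = DMSO wells and 100% = complete loss of bead fluorescence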
RGS8-Gao single: confirmation of regulators of human RGS8-Galphao interaction. hit rate 3% among 1,700. bead-based flow cytometry RGS8-Galphao binding, fluorescence; actives lie on both sides. binding response (% of control), % at 10 µM. AID 1836. shares compounds with RGS16-Gao HTS; in the data active = binding response below about 72% or above about 130%; inactive = in between;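 also: Galphao activated as GDP AlF4 complex before binding bead RGS8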
RGS7-Gao confirm: confirmation of regulators of human RGS7-Galphao interaction. shares compounds with RGS16-Gao HTS. bead-based flow cytometry RGS7-Galphao binding; actives lie on both sides. response (percent of control binding), % at 10 µM. hit rate 7.8% among 1,700; in the data active = response below about 75% or above about 130%; inactive = in between;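 also: fluorescent Galphao activated with GDP and aluminum fluoride binding bead-coupled RGS7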
RGS16-Gao conf: RGS16-Galphao interaction regulation, single point confirmation | shares compounds with RGS16-Gao HTS | hit rate 4% among 1,700 | response (% of control binding), % at 10 µM | bead-based flow cytometry, RGS16-Galphao binding; actives lie on both sides | AID 1838; in the data active = response below about 74% or above about 130%; inactive = in between;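 also: Galphao activated as the GDP aluminium fluoride complex binding bead-coupled RGS16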
RGS4-Gao confirm: RGS4-Galphao interaction regulation, single point confirmation; hit rate 4% among 1,700; RGS4-Galphao binding, multiplexed bead flow cytometry; actives lie on both sides; shares compounds with RGS16-Gao HTS; AID 1840; binding response (% of control), % at 10 µM; in the data active = binding response below about 74% or above about 130%; inactive = in between
RGS19-Gao conf: confirmation of regulators of human RGS19-Galphao interaction. AID 1841. bead-based flow cytometry RGS19-Galphao binding; actives lie on both sides. response (percent of control binding), % at 10 µM. shares compounds with RGS16-Gao HTS. hit rate 5% among 1,700; in the data active = response below about 50% or above about 160%; inactive = in between;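 also: 100% = no compound control and 0% = blank background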
Target sequence (P09471 whole entry, looked up): as above
Target sequence (P49795 whole entry, looked up): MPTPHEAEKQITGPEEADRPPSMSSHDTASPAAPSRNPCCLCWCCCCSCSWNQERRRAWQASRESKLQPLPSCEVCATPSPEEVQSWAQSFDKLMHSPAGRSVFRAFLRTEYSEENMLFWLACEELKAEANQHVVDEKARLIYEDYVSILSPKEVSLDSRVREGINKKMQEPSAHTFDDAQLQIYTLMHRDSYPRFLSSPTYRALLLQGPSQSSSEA
* marks the source's active call; other numbers are inactive results; ? = inconclusive; nt = not tested or not shown; [ ] = dose if it differs, or a comment. Hits are enriched below; roughly 1.2% of the tested compounds scored in any of these assays. Unless noted, no rule for the calls is given here.

SMILES	RGS7-Gao	RGS16-Gao HTS	GSH fluor	RGS8-Gao reg	RGS4-Gao reg	Avidin fluor	RGS4-Gao HTS	Biotin-avidin	RGS8-Gao single	RGS7-Gao confirm	RGS16-Gao conf	RGS4-Gao confirm	RGS19-Gao conf
CCOC(=O)C1CCCN(C(=O)c2cc(-c3ccc(F)cc3)nc3ccccc23)C1 (stereo not drawn)	104	113	11	103	101	23	nt	nt	nt	nt	nt	nt	nt
Cc1nccn1S(=O)(=O)c1ccc(Br)cc1Br	168*[activator]	127	10	114	145	92*	145*	nt	nt	nt	nt	nt	nt
CC(C)NC(=O)c1ccc(C2SCC(=O)N2Cc2ccccc2)cc1 (stereo not drawn)	254*[activator]	346*[activator]	21	90	267*[activator]	185*	nt	-1	88	75*	84	82	71
Cc1ccc(N2C(=O)c3cccc4c(Oc5ccccc5[N+](=O)[O-])ccc(c34)C2=O)c(C)c1	122	235*[activator]	2	126	121	14	121*	1	107	110	107	108	115
O=C1CNC(=S)N1CCOc1ccccc1	?	99	nt	99	95	7	nt	nt	nt	nt	nt	nt	nt
CCOCCCNCC(=O)Nc1ccc(S(=O)(=O)NC(C)CC)cc1 (stereo not drawn)	97	92	23	98	99	7	nt	nt	nt	nt	nt	nt	nt
CSCCC1NC(=O)N(CC(=O)Nc2ccc(-c3ccccc3)cc2)C1=O (stereo not drawn)	?	101	nt	101	104	6	nt	nt	nt	nt	nt	nt	nt
COc1ccc(NC(=O)C2CC(=O)OC2c2ccccc2)cc1 (stereo not drawn)	99	24*	10	90	96	7	96*	0	104	103	104	103	102
Oc1[nH]c(N=C2N=c3ccccc3=N2)c2ccccc12	?	33	nt	57*	35*	1	nt	-1	102	98	97	101	60
COc1ccc(CNC(=O)CCSCc2ccccc2C)cc1	98	102	22	103	103	9	nt	nt	nt	nt	nt	nt	nt
CCOCCCNC(=O)/C(C#N)=C/c1ccc(-c2ccc(S(=O)(=O)N3CCOCC3)cc2)o1	93	19	22	75	93	11	nt	nt	nt	nt	nt	nt	nt
COc1cc2c(cc1NC(=O)CSc1nnc(Cc3cccs3)n1Cc1ccco1)oc1ccccc12	99	102	13	99	99	14	nt	nt	nt	nt	nt	nt	nt
Cn1c(SCC(=O)c2ccccc2)nnc1-c1cccc(N)c1	77	-92*	47	89	60	-2	60*	-1	104	108	106	105	105
COc1ccc(C2C(C(C)=O)=C(O)C(=O)N2c2nccs2)c(OC)c1 (stereo not drawn)	?	102	11	99	99	13	nt	nt	nt	nt	nt	nt	nt
CCC/C(O)=C1\C(=O)CC(c2ccccc2)CC1=NCCc1c(C)[nH]c2ccc(C)cc12 (stereo not drawn)	52	14*	16	52*	52	2	52*	nt	nt	nt	nt	nt	nt
CN(C)c1ncc(C2=C(Cl)C(=O)C(N3CCCC3)=C(Cl)C2=O)s1	41*	30	3	47*	67	1	67*	-4	41*	22*	35*	72*	-9.7*
CC(=O)Nc1nc2c(C)c(Cl)ccc2s1	?	99	nt	82	96	7	nt	2	104	102	110	101	99
CCNC(=O)C(Sc1ccccc1)c1ccccc1 (stereo not drawn)	105	252*[activator]	21	130	106	21	106*	0	101	105	99	101	92
CC1S/C(=N/N=C/c2ccco2)N(Cc2ccc(F)cc2)C1=O (stereo not drawn)	?	100	nt	98	100	5	nt	nt	nt	nt	nt	nt	nt
CC1CCc2nc(NC(=O)CCSc3ccccc3)sc2C1 (stereo not drawn)	79	20*	20	70	79	5	79*	2	102	102	102	102	108
N#C/C(=C1\CCCN1)c1nc2ccccc2c(=O)[nH]1	100	102	31	100	100	15	nt	nt	nt	nt	nt	nt	nt
CC(C)(C)NC(=O)c1cccc2c1OC(C)(C)C2	89	20*	12	66	87	1	87*	0	98	94	100	98	80
CC(C)N1CCc2c(sc(NC(=O)c3ccc(S(=O)(=O)N4CCc5ccccc54)cc3)c2C(N)=O)C1	153*[activator]	137	19	137	147	5	147*	nt	nt	nt	nt	nt	nt
O=C1c2cccc3c(O)ccc(c23)C(=O)N1Cc1ccccc1	164*[activator]	186*[activator]	162*	116	181*[activator]	81*	nt	2	126*[activator]	264*[activator]	203*[activator]	204*[activator]	219*[activator]
COP1(=O)C=C[C@H](N(Cc2ccccc2)S(=O)(=O)c2ccccc2[N+](=O)[O-])[C@@H](C)O1 (stereo partly drawn)	?	99	nt	96	96	12	nt	nt	nt	nt	nt	nt	nt
SMILES	RGS7-Gao	RGS16-Gao HTS	GSH fluor	RGS8-Gao reg	RGS4-Gao reg	Avidin fluor	RGS4-Gao HTS	Biotin-avidin	RGS8-Gao single	RGS7-Gao confirm	RGS16-Gao conf	RGS4-Gao confirm	RGS19-Gao conf
O=c1ccc2cc(S(=O)(=O)N3CCN(c4cc(Cl)ccc4Cl)CC3)ccc2o1	nt	nt	42	nt	nt	nt	nt	-2	100	102	101	101	103
CC(NC(=O)Cc1cccs1)C(c1cccs1)N1CCOCC1 (stereo not drawn)	45*	7.5*	37	45*	39*	2	nt	1	111	119	110	114	105
CCN(CC)S(=O)(=O)c1cccc(NC(=O)COC(=O)c2cc(=O)c3ccccc3o2)c1	97	102	9	107	103	8	nt	nt	nt	nt	nt	nt	nt
COc1ccc(C2SCC(=O)N2c2c(C)n(C)n(-c3ccccc3)c2=O)cc1 (stereo not drawn)	106	109	6	102	101	17	nt	nt	nt	nt	nt	nt	nt
CN1CCN(C(CNS(=O)(=O)c2ccc(Cl)cc2)c2cccnc2)CC1 (stereo not drawn)	157*[activator]	164	33	111	110	130*	110*	-1	98	94	97	95	90
CN(C)S(=O)(=O)c1cc(NC(=O)COC(=O)Cc2ccc(Br)cc2)ccc1Cl	83	12*	9	56*	78	2	78*	-2	99	98	98	100	104
